From PubChem BioAssay (NCATS)
“And” between values parts separate entries of the source, which are not always exact repeats. Equal values may be shown once. Inconclusive results are not listed. The source made the active and inactive calls. Unless noted, calls follow the shape of the dose curve; as a rule, active = well fitted curve in the direction sought with a large enough effect; inconclusive = small, poorly fitted or top-dose-only effect, or another doubt; inactive = no such curve, though single readings can be large; an effect the other way counts as inactive or inconclusive.

Legend:
[1] = Validation of Assay for Modulators of Lamin A Splicing (AID 1459; active = well fitted curve in the direction sought with a large enough effect in the signal ratio; the % refers to the signal ratio;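 also: cells exposed to compound for two days before reading; 0% is about no effect; ratio rise marks activators and ratio drop marks inhibitors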)
Outline: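 S3 HeLa stably expressing lamin A-EGFP splicing minigene and DsRed2, 600 cells/well in Opti-MEM with 2% FBS, treated 48 h at 37C; laser-scanning cytometry gives GFP/RFP total intensity ratio; ancitabine positive control, 0.5% DMSO vehicle.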

[2] = biological target: DNA repair nuclease/redox regulator APEX1 (Homo sapiens) (UniProt P27695); experiment: qHTS Validation Assay for Inhibitors of the Human Apurinic/apyrimidinic Endonuclease 1 (APE1) (AID 1705;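 also: TAMRA fluorescence gain over two minutes as APE1 cuts a quenched THF abasic duplex; series mostly up to about 57 µM; % is scaled to controls: 0 for no effect and ±100 for the full control effect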)
Chain of DNA repair nuclease/redox regulator APEX1 (Homo sapiens) (P27695 whole entry, looked up): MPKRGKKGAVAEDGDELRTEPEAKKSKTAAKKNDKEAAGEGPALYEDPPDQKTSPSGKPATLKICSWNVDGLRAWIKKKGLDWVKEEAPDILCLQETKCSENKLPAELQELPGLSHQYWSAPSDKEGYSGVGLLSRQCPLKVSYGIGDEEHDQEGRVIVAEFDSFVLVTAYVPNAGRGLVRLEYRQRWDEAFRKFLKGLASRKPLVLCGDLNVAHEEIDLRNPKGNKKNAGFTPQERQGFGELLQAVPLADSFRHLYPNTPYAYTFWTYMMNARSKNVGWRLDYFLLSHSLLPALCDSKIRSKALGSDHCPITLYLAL
Outline: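 Fluorogenic double-stranded THF abasic-site substrate (5'-TAMRA/3'-BHQ-2), 50 nM final. Enzyme preincubated with compound 15 min at room temperature, then substrate added. Kinetic fluorescence (ex 525/em 598 nm) read three times at 60 s intervals; activity taken as third-minus-first read difference.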

[3] = Counterscreen for APE1 Inhibitors: Fluorescent Dye Displacement Validation Assay (AID 1707);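 also: plate controls were ThO with dsDNA and no compound for no effect and ThO without dsDNA for full effect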
Outline: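 Compounds are scored by their ability to displace Thiazole Orange (250 nM) from a 50 nM TAMRA-tagged duplex bearing a tetrahydrofuran abasic site. Buffer is 50 mM Tris-HCl pH7.5, 50mM NaCl, 2 mM MgCl2, 0.01% Tween-20.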

[4] = biological target: Ferritin light chain (Equus caballus) (UniProt P02791); experiment: qHTS Validation Assay for Identification of Novel General Anesthetics (AID 2323); also: series mostly up to about 77 µM; % is scaled to controls: 0 for no effect and ±100 for the full control effect
Chain of Ferritin light chain (Equus caballus) (P02791 2-175 limits assumed): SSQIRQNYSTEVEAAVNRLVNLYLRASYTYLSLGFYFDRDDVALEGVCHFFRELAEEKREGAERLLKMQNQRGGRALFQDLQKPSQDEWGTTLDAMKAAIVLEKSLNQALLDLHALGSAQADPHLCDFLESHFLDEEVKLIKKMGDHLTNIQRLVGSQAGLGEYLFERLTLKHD
Outline: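 Horse-spleen apoferritin (10 uM) in PBS with 50% saturated 1-aminoanthracene; compounds pin-transferred, 10 min at room temperature. Fluorescence read at 380/535 nm, normalized to free 1-AMA and 1-AMA/apoferritin values; four-parameter Hill fit.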

[5] = Quantitative high throughput screen for delayed death inhibitors of the malarial parasite plastid, 96 hour incubation (AID 488745); also: nearly all actives have a fitted effect of over 70% in size; also: potency is read from the fitted curve at half-maximal effect
Outline: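 Luciferase-expressing P. falciparum in erythrocytes (2% hematocrit, 0.1% parasitemia) incubated with compound for 96 h at 37 C, 5% CO2, in RPMI 1640 with 0.5% Albumax. Growth inhibition read as decreased luminescence.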

[6] = Quantitative high throughput screen for delayed death inhibitors of the malarial parasite plastid, 48 hour incubation (AID 488752); also: nearly all actives have a fitted effect of over 65% in size; also: potency is read from the fitted curve at half-maximal effect
Outline: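 Erythrocytes infected with firefly luciferase-expressing P. falciparum (2% hematocrit, 0.1% parasitemia) cultured with compound for 48 h at 37 C, 5% CO2, in RPMI 1640/0.5% Albumax. Growth inhibition read as loss of luminescence.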

[7] = biological target: Transient receptor potential cation channel subfamily V member 1 (Homo sapiens) (UniProt Q8NER1); experiment: HTS Assay for Compounds that Act as Enhancers of the Vanilloid Receptor 1 (AID 488979); also: 0% is about no effect
Chain of Transient receptor potential cation channel subfamily V member 1 (Homo sapiens) (Q8NER1 whole entry, looked up): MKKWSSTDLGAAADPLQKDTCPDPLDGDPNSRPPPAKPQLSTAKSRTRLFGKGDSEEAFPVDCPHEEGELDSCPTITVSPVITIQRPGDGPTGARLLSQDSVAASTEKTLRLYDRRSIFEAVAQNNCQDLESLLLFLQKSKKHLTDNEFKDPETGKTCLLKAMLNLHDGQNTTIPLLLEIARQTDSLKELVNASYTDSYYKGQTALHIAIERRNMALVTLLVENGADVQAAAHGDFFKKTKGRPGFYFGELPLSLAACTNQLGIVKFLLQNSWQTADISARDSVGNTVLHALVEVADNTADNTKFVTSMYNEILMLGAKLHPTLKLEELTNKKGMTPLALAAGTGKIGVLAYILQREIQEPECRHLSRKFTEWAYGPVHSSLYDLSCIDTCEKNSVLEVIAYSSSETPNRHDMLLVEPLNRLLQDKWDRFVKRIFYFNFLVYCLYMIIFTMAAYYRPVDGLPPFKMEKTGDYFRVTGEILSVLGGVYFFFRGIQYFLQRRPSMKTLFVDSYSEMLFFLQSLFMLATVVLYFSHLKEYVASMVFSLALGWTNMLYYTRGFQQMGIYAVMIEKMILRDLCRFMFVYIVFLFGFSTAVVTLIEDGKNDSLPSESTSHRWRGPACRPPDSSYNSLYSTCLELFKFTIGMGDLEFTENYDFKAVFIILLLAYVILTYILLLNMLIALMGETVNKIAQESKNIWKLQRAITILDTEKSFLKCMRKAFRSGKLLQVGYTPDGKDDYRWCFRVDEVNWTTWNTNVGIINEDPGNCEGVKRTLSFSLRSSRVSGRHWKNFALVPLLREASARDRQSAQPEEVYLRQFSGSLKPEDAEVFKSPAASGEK
Outline: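 TRPV1-expressing cells loaded with Fluo-8 calcium dye; compounds added and calcium influx read kinetically for 3 min (agonist phase), then capsaicin at EC20 added and read 2 min more for enhancement. Fluorescence ex 480/em 520 nm.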

[8] = biological target: Thyrotropin receptor (Homo sapiens) (UniProt P16473); experiment: qHTS Assay for Antagonists of the Thyroid Stimulating Hormone Receptor (AID 488980); also: series mostly up to about 58 µM; 0% is about no effect
Chain of Thyrotropin receptor (Homo sapiens) (P16473 whole entry, looked up): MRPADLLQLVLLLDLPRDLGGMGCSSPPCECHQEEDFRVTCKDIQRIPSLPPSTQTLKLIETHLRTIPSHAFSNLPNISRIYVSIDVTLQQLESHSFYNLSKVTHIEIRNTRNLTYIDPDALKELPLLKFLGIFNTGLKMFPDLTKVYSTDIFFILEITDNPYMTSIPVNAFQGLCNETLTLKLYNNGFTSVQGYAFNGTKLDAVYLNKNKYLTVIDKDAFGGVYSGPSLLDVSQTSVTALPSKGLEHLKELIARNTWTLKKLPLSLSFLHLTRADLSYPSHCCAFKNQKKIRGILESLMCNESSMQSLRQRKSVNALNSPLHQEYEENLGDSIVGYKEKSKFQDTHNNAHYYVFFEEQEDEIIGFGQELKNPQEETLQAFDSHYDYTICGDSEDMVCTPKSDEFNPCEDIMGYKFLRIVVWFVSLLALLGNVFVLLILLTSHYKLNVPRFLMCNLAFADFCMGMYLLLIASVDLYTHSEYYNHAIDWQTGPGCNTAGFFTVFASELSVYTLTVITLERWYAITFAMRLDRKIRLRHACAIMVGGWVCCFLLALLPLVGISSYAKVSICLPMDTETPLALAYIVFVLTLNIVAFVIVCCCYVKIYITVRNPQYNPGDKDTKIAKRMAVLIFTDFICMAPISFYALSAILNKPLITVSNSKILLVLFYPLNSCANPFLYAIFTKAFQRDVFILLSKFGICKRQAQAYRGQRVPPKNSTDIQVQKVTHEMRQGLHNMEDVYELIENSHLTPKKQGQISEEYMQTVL
Outline: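 TSHR-transfected HEK293 cells (2000/well) in HEPES-buffered HBSS with 70 uM RO 20-1724 were stimulated with 4 nM TSH (EC80, final) in the presence of compound. cAMP was measured by HTRF competition after lysis and 30 min at RT.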

[9] = biological target: Thyrotropin-releasing hormone receptor (Homo sapiens) (UniProt P34981); experiment: qHTS for Small Molecule Agonists and Allosteric Enhancers of Human TRH Receptor: Validation Screen for Agonists (AID 493127;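 active = calcium activation more than 3 SD above the typical response in the agonist read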; also: 0% is about no effect); conditions: TRH receptor agonist cell assay; at 2 µM; hits give high values
Chain of Thyrotropin-releasing hormone receptor (Homo sapiens) (P34981 whole entry, looked up): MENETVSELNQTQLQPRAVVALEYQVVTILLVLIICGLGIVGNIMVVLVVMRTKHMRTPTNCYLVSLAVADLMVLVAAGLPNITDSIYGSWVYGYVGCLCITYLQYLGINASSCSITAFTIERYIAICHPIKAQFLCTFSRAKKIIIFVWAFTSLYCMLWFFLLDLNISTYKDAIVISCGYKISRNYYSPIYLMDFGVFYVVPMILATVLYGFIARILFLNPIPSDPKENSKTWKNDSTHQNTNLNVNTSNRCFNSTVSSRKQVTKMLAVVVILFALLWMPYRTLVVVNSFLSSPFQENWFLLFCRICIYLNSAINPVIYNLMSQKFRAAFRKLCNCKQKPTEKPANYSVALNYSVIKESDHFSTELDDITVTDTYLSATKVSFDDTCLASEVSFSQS
Outline: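 TRHR cells loaded with fluo-8 calcium dye; FDSS kinetic fluorescence (Ex 480/Em 530) read at 1 s/cycle after 23 nL compound addition. Agonist-mode calcium response recorded before the 10 nM TRH (EC20) addition.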

[10] = biological target: Galactokinase (Homo sapiens) (UniProt P51570); experiment: qHTS Validation Assay for Inhibitors of Human Galactokinase (GALK) (AID 493189); also: 0% is about no effect
Chain of Galactokinase (Homo sapiens) (P51570 whole entry, looked up): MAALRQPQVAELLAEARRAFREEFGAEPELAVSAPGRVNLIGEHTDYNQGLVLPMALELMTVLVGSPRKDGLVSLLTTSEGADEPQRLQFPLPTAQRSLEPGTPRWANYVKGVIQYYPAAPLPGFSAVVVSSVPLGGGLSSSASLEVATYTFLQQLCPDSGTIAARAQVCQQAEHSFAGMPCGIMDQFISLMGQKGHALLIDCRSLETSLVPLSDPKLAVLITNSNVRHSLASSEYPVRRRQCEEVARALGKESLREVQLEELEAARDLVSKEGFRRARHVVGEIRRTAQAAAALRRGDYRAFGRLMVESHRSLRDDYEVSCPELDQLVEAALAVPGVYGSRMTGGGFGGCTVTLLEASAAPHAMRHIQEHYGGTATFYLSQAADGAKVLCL
Outline: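 GALK (5 nM) with 35 uM ATP and 100 uM galactose in HEPES pH 8.0 with MgCl2, NaCl, DTT and BSA. Reaction ran 1 h at room temperature. Residual ATP read by Kinase-Glo Plus luminescence.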

[11] = Validation screen for small molecules that induce DNA re-replication in SW480 colon adenocarcinoma cells (AID 504364); also: 0% is about no effect
Outline: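 SW480 cells (250/well) exposed 48 h at 37 C, 5% CO2, then Hoechst-stained 40 min. Nuclear DNA content imaged by fluorescence scanning (405 nm excitation, 500-530 nm emission); re-replication scored as increased nuclei with elevated intensity.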

[12] = biological target: Voltage-gated inwardly rectifying potassium channel KCNH2 (Homo sapiens) (UniProt Q12809); experiment: qHTS Assay for Small Molecule Inhibitors of the Human hERG Channel Activity (AID 588834);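 also: lower thallium flux fluorescence means stronger hERG block; nearly all actives have a fitted effect of over 50% in size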; also: potency is read from the fitted curve at half-maximal effect
Chain of Voltage-gated inwardly rectifying potassium channel KCNH2 (Homo sapiens) (Q12809 whole entry, looked up): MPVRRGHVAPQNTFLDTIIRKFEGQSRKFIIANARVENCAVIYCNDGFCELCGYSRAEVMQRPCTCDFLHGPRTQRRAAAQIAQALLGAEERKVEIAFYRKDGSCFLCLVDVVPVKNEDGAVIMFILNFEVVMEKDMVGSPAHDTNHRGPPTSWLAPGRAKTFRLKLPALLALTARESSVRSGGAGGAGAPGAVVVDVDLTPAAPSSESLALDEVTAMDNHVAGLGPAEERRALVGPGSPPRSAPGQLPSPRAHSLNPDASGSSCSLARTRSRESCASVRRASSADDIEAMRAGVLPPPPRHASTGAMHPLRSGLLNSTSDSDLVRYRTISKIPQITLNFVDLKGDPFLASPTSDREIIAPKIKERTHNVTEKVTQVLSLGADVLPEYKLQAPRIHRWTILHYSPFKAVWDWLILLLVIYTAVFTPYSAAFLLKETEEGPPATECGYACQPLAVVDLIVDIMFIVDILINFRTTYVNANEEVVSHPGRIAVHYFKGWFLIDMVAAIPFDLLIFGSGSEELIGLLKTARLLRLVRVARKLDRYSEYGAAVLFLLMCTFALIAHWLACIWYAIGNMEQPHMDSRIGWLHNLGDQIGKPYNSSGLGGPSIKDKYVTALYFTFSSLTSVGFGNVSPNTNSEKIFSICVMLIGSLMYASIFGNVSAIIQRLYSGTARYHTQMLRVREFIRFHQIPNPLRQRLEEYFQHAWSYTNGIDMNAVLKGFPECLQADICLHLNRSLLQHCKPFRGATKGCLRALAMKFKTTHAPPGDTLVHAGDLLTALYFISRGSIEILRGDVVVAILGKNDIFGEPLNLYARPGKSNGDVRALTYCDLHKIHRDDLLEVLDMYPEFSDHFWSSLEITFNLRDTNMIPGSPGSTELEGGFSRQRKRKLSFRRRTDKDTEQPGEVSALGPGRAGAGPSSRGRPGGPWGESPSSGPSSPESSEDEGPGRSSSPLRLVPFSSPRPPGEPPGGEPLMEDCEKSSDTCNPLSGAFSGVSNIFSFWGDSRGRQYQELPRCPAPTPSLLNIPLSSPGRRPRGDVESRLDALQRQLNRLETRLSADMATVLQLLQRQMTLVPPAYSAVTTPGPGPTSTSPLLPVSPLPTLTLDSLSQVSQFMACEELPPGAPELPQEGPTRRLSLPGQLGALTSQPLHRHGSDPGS
Outline: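 U2OS cells BacMam-transduced with hERG, 2000 cells/well, compound ~10 min at 37 °C before stimulation buffer. FluxOR thallium flux fluorescence read kinetically on FDSS; decrease indicates block; AC50 from Hill fits.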

[13] = qHTS for differential inhibitors of proliferation of Plasmodium falciparum line 3D7 (AID 1876); also: potency is read from the fitted curve at half-maximal effect
[14] = qHTS for differential inhibitors of proliferation of Plasmodium falciparum line D10 (AID 1877);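 also: parasites grown with compound for 72 h before DNA staining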; also: potency is read from the fitted curve at half-maximal effect
[15] = qHTS for differential inhibitors of proliferation of Plasmodium falciparum line Dd2 (AID 1882); conditions: Potency: Plasmodium falciparum Dd2 proliferation inhibition; also: nearly all actives have a fitted effect of over 65% in size; also: potency is read from the fitted curve at half-maximal effect
Outline: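 Dd2-infected erythrocytes (0.3% parasitemia, 2.5% hematocrit final) incubated with compound 72 h at 37 C, 5% CO2; lysed with saponin/Triton buffer containing SYBR Green I, incubated overnight in the dark, then read by fluorescence (485/535 nm). Normalized to 0.29 uM artemisinin and DMSO.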

[16] = qHTS for differential inhibitors of proliferation of Plasmodium falciparum line HB3 (AID 1886); conditions: Potency: Plasmodium falciparum HB3 proliferation inhibition;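 also: parasites grown with compound for 72 h before SYBR Green readout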; also: potency is read from the fitted curve at half-maximal effect
[17] = biological target: M-phase phosphoprotein 8 (Homo sapiens) (UniProt Q99549); experiment: qHTS Validation Assay for Inhibitors for MPP8 Chromodomain Interactions with Methylated Histone Tails (AID 488949); also: nearly all actives have a fitted effect of over 55% in size; also: potency is read from the fitted curve at half-maximal effect
Chain of M-phase phosphoprotein 8 (Homo sapiens) (Q99549 whole entry, looked up): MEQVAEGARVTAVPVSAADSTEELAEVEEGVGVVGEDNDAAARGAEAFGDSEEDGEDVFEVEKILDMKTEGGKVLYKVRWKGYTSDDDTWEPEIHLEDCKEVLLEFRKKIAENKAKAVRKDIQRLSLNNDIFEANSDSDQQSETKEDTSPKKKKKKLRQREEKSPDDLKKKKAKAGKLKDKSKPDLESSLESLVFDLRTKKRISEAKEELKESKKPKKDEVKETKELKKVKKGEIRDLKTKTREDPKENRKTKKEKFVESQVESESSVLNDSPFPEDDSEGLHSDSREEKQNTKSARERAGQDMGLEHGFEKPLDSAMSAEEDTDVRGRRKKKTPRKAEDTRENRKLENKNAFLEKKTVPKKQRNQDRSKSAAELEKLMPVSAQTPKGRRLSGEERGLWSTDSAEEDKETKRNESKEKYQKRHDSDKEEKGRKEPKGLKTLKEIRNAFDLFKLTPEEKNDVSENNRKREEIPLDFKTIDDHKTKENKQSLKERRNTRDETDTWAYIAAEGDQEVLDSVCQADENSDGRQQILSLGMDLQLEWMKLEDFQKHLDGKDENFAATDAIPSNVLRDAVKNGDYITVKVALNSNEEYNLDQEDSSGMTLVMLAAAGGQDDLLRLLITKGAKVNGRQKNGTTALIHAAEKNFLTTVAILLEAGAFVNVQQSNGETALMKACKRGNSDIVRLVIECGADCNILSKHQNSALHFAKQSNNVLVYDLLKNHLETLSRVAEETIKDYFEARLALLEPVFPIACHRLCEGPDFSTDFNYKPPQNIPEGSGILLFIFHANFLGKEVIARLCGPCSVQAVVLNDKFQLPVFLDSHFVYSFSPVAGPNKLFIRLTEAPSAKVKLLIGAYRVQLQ
Outline: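 MPP8 (50 nM) was pre-bound to 50 nM biotinylated H3(1-18)K9me3 peptide in PBS pH 7.4 with 0.01% Tween-20. Compounds were then added for 30 min at room temperature, and complex disruption was read by AlphaScreen with streptavidin donor and nickel-chelate acceptor beads.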

[18] = biological target: Endonuclease 4 (Escherichia coli (strain K12)) (UniProt P0A6C1); experiment: Counterscreen for APE1 Inhibitors: qHTS Validation Assay for Inhibitors of Endonuclease IV (AID 1708); also: % is scaled to controls: 0 for no effect and ±100 for the full control effect
Outline: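 Concentration-response counterscreen run identically to the APE1 assay: 15 min room-temperature preincubation of 2 nM enzyme with compound, reaction started with 50 nM quenched abasic DNA, progress taken from kinetic fluorescence.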

[19] = Validation screen for small molecules that induce DNA re-replication in MCF 10A normal breast cells (AID 463097); also: 0% is about no effect; nearly all actives have a fitted effect of over 60% in size
Outline: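 MCF 10A cells exposed to compound 48 hr at 37 C, 5% CO2, then Hoechst-stained 40 min. Laser-scanning imaging of nuclear DNA content (405 nm ex, 500-530 nm em); re-replication scored as rise in nuclei with elevated fluorescence intensity.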

CN1C[C@H](C(=O)N[C@]2(C)O[C@@]3(O)C4CCCN4C(=O)[C@H](Cc4ccccc4)N3C2=O)C[C@@H]2c3cccc4[nH]cc(c34)C[C@H]21 (stereo not given in full)
active: Potency [5] 2.94 µM | Potency [6] 2.33 µM | Potency [12] 11.2 µM
inactive: outcome [1] | Potency [2] | Potency [3] | outcome [4] | outcome [7] | outcome [8] | activation [9] 0.625% | outcome [10] | outcome [11]

CC(C)(C)[C@]1(O)CCN2CC3c4ccccc4CCc4cccc(c43)[C@@H]2C1 (stereo not given in full)
inactive: outcome [1] | Potency [2] | Potency [3] | Potency [17] | outcome [8] | outcome [10] | outcome [11]
active: Potency [13] 6.31 µM and 3.55 µM | Potency [14] 12.6 µM and 11.2 µM | Potency [15] 7.08 µM and 14.1 µM | Potency [16] 12.6 µM and 6.31 µM | Potency [12] 2 µM

CN(C)C1C(=O)C(C(N)=O)=C(O)[C@@]2(O)C(=O)C3=C(O)c4c(O)ccc(Cl)c4[C@@H](O)C3C[C@@H]12 (stereo not given in full)
active: Potency [13] 0.794 µM | Potency [5] 0.738 µM | Potency [6] 6.57 µM
inactive: outcome [1] | Potency [2] | Potency [3] | outcome [4] | Potency [17] | outcome [7] | outcome [8] | activation [9] 1.62% | outcome [10] | Potency [12]

CC(C)C[C@H]1C(=O)N2CCCC2[C@]2(O)O[C@](NC(=O)[C@@H]3C=C4c5cccc6[nH]c(Br)c(c56)C[C@H]4N(C)C3)(C(C)C)C(=O)N12 (stereo not given in full)
inactive: outcome [1] | Potency [2] | Potency [3] | outcome [4] | Potency [17] | outcome [7] | outcome [8] | activation [9] 0.625% | outcome [10] | Potency [12]
active: Potency [5] 9.28 µM | Potency [6] 8.28 µM

CCn1c(=O)c2[nH]c(-c3ccccc3)nc2n(CC)c1=O
inactive: outcome [1] | Potency [2] | Potency [3] | outcome [18] | Potency [13] | Potency [14] | Potency [15] | Potency [16] | outcome [19] | Potency [6] | Potency [17] | outcome [7] | outcome [8] | activation [9] 0.688% | outcome [10] | outcome [11]

COC(=O)c1c(-c2cc(OC)c(OC)c(OC)c2)c2ccc(OCc3ccccn3)cc2c(=O)n1-c1ccc(N)cc1
active: Potency [13] 3.98 µM | Potency [14] 7.08 µM | Potency [15] 2 µM | Potency [16] 2.82 µM | Potency [5] 7.38 µM | Potency [6] 9.28 µM | Potency [17] 28.2 µM
inactive: outcome [1] | Potency [2] | Potency [3] | outcome [4] | outcome [19] | outcome [7] | outcome [8] | activation [9] -4% | outcome [10] | outcome [11]

COc1cc2c(cc1OC)C(c1ccccc1)CN(C)CC2 (stereo not given)
active: Potency [13] 14.1 µM
inactive: outcome [1] | Potency [2] | Potency [3] | outcome [18] | outcome [4] | outcome [19] | Potency [5] | Potency [6] | Potency [17] | outcome [7] | outcome [8] | activation [9] 1.81% | outcome [10] | outcome [11]

CCSC(N)=Nc1ccc(C(F)(F)F)cc1
inactive: outcome [1] | Potency [2] | Potency [3] | outcome [18] | Potency [13] | Potency [14] | Potency [15] | Potency [16] | outcome [19] | Potency [5] | Potency [6] | Potency [17] | outcome [7] | outcome [8] | activation [9] -5.5% | outcome [10] | outcome [11] | Potency [12]
